# Assay results as given in PubChem BioAssay (EPA / NIEHS).
# Calls of active or inactive are those of the source. The calls were made as follows: active = hit-call score of the fitted dose curve at least 0.9, where 1 is the maximum; inactive = score below 0.9.
# Test: APR_HepG2_StressKinase_72hr: Apredica 72-hour HepG2 Assay for Stress Kinase (AID 2282921)
# Conditions: HepG2 stress kinase (phospho-c-Jun) imaging, actives raise or lower the signal
# Method in brief: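 Stress kinase signal reflects nuclear phospho-c-Jun staining in fixed, permeabilized cells exposed 72 h to compound at 0.39–200 uM; DMSO-normalized, fitted for increases or decreases.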
Compound,outcome,AC50
C[C@]12CCC(=O)C=C1CC[C@@H]1[C@@H]2CC[C@]2(C)C(=O)CC[C@@H]12,inactive,–
O=S(=O)(O)C(F)(F)C(F)(F)C(F)(F)C(F)(F)C(F)(F)C(F)(F)F,inactive,–
CCOP(=S)(OCC)SCSC(C)(C)C,inactive,–
O=C(NC(=O)c1cc(F)c(F)cc1Cl)Nc1cc(F)ccc1N1CCC(C(=O)O)CC1,inactive,–
CC(c1ccc(O)cc1)(c1ccc(O)cc1)c1ccc(O)cc1,inactive,–
ClC1=C(Cl)[C@]2(Cl)[C@@H]3[C@@H](Cl)[C@H]4O[C@H]4[C@@H]3C1(Cl)C2(Cl)Cl,inactive,–
Cc1ccccc1[N+](=O)[O-],inactive,–
ClC1=C(Cl)[C@]2(Cl)[C@@H]3[C@H]4C[C@H]([C@@H]5O[C@H]45)[C@@H]3[C@@]1(Cl)C2(Cl)Cl,inactive,–
Oc1c(Cl)c(Cl)c(Cl)c(Cl)c1Cl,inactive,–
CCCCCCCCCc1ccc(O)cc1,inactive,–
O=S(=O)(O)C(F)(F)C(F)(F)C(F)(F)C(F)(F)F,inactive,–
Cc1cc(-c2ccc(N)c(C)c2)ccc1N,inactive,–
CC#Cc1cc(C)nc(Nc2ccccc2)n1,inactive,–
O=C(O)C(F)(F)C(F)(F)C(F)(F)C(F)(F)C(F)(F)C(F)(F)C(F)(F)C(F)(F)F,inactive,–
O=C(O)C(F)(F)C(F)(F)C(F)(F)C(F)(F)C(F)(F)C(F)(F)C(F)(F)C(F)(F)C(F)(F)F,–,113 µM (active)
CCCCCCCCCC[N+](C)(C)CCCCCCCCCC,inactive,–
CCC(=O)O[C@H]1CC[C@H]2[C@@H]3CCC4=CC(=O)CC[C@]4(C)[C@H]3CC[C@]12C,inactive,–

Compound,outcome,AC50
COc1ccc(O)c(C(C)(C)C)c1,inactive,–
CC1=C2C[C@H]3[C@@H](CC=C4C[C@@H](O)CC[C@@]43C)[C@@H]2CC[C@]12O[C@@H]1C[C@H](C)CN[C@H]1[C@H]2C,inactive,–
O=C(N[C@H]1CN2CCC1CC2)c1cc2ccoc2cn1,inactive,–
NS(=O)(=O)C(F)(F)C(F)(F)C(F)(F)C(F)(F)C(F)(F)C(F)(F)C(F)(F)C(F)(F)F,inactive,–
Oc1ccc(C(c2ccc(O)cc2)(C(F)(F)F)C(F)(F)F)cc1,inactive,–
ClC(Cl)=C(c1ccc(Cl)cc1)c1ccc(Cl)cc1,inactive,–
C[C@]12CCC(=O)C=C1CC[C@@H]1[C@@H]2CC[C@@]2(C)[C@H]1CC[C@]2(C)O,inactive,–
CCCN(CCC)N=O,inactive,–
CC(C)(c1ccccc1)c1ccc(O)cc1,inactive,–
Cc1cc2c3c(c1)C(c1ccccc1)=N[C@@H](NC(=O)c1ccncc1)C(=O)N3CC2,inactive,–
CC(C)(O)C(=O)Nc1ccc([N+](=O)[O-])c(C(F)(F)F)c1,inactive,–
CCCCCCOC(=O)c1ccccc1C(=O)OCCCCCC,inactive,–
N#Cc1ccc(N(CC(N)=O)CC(F)(F)F)cc1C(F)(F)F,inactive,–
Clc1ccc(Cl)cc1,inactive,–
Clc1ccc(C(c2ccccc2Cl)C(Cl)(Cl)Cl)cc1 (stereo unspecified),inactive,–
c1cc2ccc3cccc4ccc(c1)c2c34,inactive,–

# Test: APR_HepG2_StressKinase_24hr: Apredica 24-hour HepG2 Assay for Stress Kinase (AID 2282922)
# Conditions: HepG2 stress kinase (phospho-c-Jun) imaging, actives raise or lower the signal
# Method in brief: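 High-content imaging of phospho-c-Jun immunofluorescence in fixed, permeabilized HepG2 cells after 24 h dosing. Ten concentrations, 0.39 to 200 uM, run in duplicate at 0.5% v/v DMSO; gain or loss of signal versus DMSO.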
Compound,outcome,AC50
C[C@]12CCC(=O)C=C1CC[C@@H]1[C@@H]2CC[C@]2(C)C(=O)CC[C@@H]12,inactive,–
O=S(=O)(O)C(F)(F)C(F)(F)C(F)(F)C(F)(F)C(F)(F)C(F)(F)F,inactive,–
CCOP(=S)(OCC)SCSC(C)(C)C,inactive,–
O=C(NC(=O)c1cc(F)c(F)cc1Cl)Nc1cc(F)ccc1N1CCC(C(=O)O)CC1,inactive,–
CC(c1ccc(O)cc1)(c1ccc(O)cc1)c1ccc(O)cc1,inactive,–
ClC1=C(Cl)[C@]2(Cl)[C@@H]3[C@@H](Cl)[C@H]4O[C@H]4[C@@H]3C1(Cl)C2(Cl)Cl,inactive,–
Cc1ccccc1[N+](=O)[O-],inactive,–
ClC1=C(Cl)[C@]2(Cl)[C@@H]3[C@H]4C[C@H]([C@@H]5O[C@H]45)[C@@H]3[C@@]1(Cl)C2(Cl)Cl,inactive,–
Oc1c(Cl)c(Cl)c(Cl)c(Cl)c1Cl,inactive,–
CCCCCCCCCc1ccc(O)cc1,inactive,–
O=S(=O)(O)C(F)(F)C(F)(F)C(F)(F)C(F)(F)F,inactive,–
Cc1cc(-c2ccc(N)c(C)c2)ccc1N,inactive,–
CC#Cc1cc(C)nc(Nc2ccccc2)n1,inactive,–
O=C(O)C(F)(F)C(F)(F)C(F)(F)C(F)(F)C(F)(F)C(F)(F)C(F)(F)C(F)(F)F,inactive,–
O=C(O)C(F)(F)C(F)(F)C(F)(F)C(F)(F)C(F)(F)C(F)(F)C(F)(F)C(F)(F)C(F)(F)F,inactive,–
CCCCCCCCCC[N+](C)(C)CCCCCCCCCC,inactive,–
CCC(=O)O[C@H]1CC[C@H]2[C@@H]3CCC4=CC(=O)CC[C@]4(C)[C@H]3CC[C@]12C,inactive,–

Compound,outcome,AC50
COc1ccc(O)c(C(C)(C)C)c1,inactive,–
CC1=C2C[C@H]3[C@@H](CC=C4C[C@@H](O)CC[C@@]43C)[C@@H]2CC[C@]12O[C@@H]1C[C@H](C)CN[C@H]1[C@H]2C,inactive,–
O=C(N[C@H]1CN2CCC1CC2)c1cc2ccoc2cn1,inactive,–
NS(=O)(=O)C(F)(F)C(F)(F)C(F)(F)C(F)(F)C(F)(F)C(F)(F)C(F)(F)C(F)(F)F,inactive,–
Oc1ccc(C(c2ccc(O)cc2)(C(F)(F)F)C(F)(F)F)cc1,inactive,–
ClC(Cl)=C(c1ccc(Cl)cc1)c1ccc(Cl)cc1,inactive,–
C[C@]12CCC(=O)C=C1CC[C@@H]1[C@@H]2CC[C@@]2(C)[C@H]1CC[C@]2(C)O,inactive,–
CCCN(CCC)N=O,inactive,–
CC(C)(c1ccccc1)c1ccc(O)cc1,inactive,–
Cc1cc2c3c(c1)C(c1ccccc1)=N[C@@H](NC(=O)c1ccncc1)C(=O)N3CC2,inactive,–
CC(C)(O)C(=O)Nc1ccc([N+](=O)[O-])c(C(F)(F)F)c1,inactive,–
CCCCCCOC(=O)c1ccccc1C(=O)OCCCCCC,inactive,–
N#Cc1ccc(N(CC(N)=O)CC(F)(F)F)cc1C(F)(F)F,inactive,–
Clc1ccc(Cl)cc1,inactive,–
Clc1ccc(C(c2ccccc2Cl)C(Cl)(Cl)Cl)cc1 (stereo unspecified),–,114 µM (active)
c1cc2ccc3cccc4ccc(c1)c2c34,inactive,–
